Shown are actives, neighbours in structure and some others; about 3.2% of the full set was active somewhere.
GLP1R ag = qHTS of GLP-1 Receptor Agonists. Glucagon-like peptide 1 receptor (Homo sapiens), P43220. HEK293 GLP-1R CRE-luciferase, luminescence, 4-6 h; cells express a hypersensitive GLP-1R form. Potency, µM (top dose mostly 45.6 µM), without a hit: at the top dose activation, hits mostly activators. 380,000 tested, 0.007% active. AID 624172, 2012; further: % of control where 0% means no effect
Target sequence (P43220 whole entry, looked up): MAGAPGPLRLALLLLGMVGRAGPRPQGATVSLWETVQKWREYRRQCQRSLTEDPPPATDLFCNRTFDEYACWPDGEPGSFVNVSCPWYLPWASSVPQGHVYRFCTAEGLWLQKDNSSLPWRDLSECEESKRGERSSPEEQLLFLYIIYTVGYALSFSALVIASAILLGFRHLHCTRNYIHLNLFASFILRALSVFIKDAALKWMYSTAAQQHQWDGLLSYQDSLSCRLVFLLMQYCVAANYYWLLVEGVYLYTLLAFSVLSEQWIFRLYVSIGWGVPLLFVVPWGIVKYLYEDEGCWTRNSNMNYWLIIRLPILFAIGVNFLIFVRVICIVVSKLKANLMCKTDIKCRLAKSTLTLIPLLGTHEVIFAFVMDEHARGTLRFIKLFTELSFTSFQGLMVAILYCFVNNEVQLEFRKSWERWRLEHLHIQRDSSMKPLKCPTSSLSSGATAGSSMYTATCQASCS
ClpP mod = qHTS Assay for Activators of ClpP; ATP-dependent Clp protease proteolytic subunit (Bacillus subtilis (strain 168)), P80244; purified B. subtilis ClpP, FRET peptide cleavage, 20 min; Potency, µM (doses to about 57.5 µM), without a hit: at the highest dose activity change, negative = active; 340,000 tested, 1.9% active; AID 651965, 2013; active means well fitted falling curve with a large enough effect; inconclusive means small, poorly fitted or top-dose-only effect; inactive means no such curve, though single readings can be large or run the other way; further: the source files actives as falling curves though it sought activators and does not explain the sign; nearly all actives have a fitted effect of over 65% in size
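ClpP 10 microg/mL final, pH 8 Tris/KCl buffer with BSA, glycerol, Tween-20; compound pinned in; FRET-FV substrate; RT 20 min; Ex320/Em430; ΔFRET vs ADEP 5.8 microM, DMSO, no enzyme.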
GLP-1R inv ag = qHTS of GLP-1 Receptor Inverse Agonists (Inhibition Mode). HEK293 GLP-1R CRE-luciferase, luminescence, 24 h; GLP-1R form is constitutively active. Potency, µM (titrated, usually from 38.3 µM), for the others: at the top dose activity change, negative = inhibition, usual class: inhibitors. 410,000 tested, 1.6% active. AID 624417, 2012; further: on the % scale 0 is the no-effect control and ±100 the full control effect; nearly all actives have a fitted effect of over 55% in size
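Stable HEK293 clone (constitutively active GLP-1R + cAMP-response luciferase); 200 cells/uL plated, 12 h pre-culture, compound 24 hr, 37 deg C/5% CO2; detection reagent 12 min RT; luminescence.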
HEK293 tox = qHTS of GLP-1 Receptor Inverse Agonists: Cytotox Screen; HEK293 cAMP-luciferase reporter cells, luminescence, 24 h; Potency, µM (highest dose often 38.3 µM), inactives show at the top dose activity change, negative = inhibition, actives largely listed as inhibitors; 410,000 tested, 0.13% active;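 further: loss of luciferase light is scored as toxicity; on the % scale 0 is the no-effect control and ±100 the full control effect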
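To flag toxic compounds, the library was rerun on cells for 24 hr at 37 deg C and 5% CO2. Viability-linked luminescence was captured 12 min after adding luciferase detection reagent.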
Starred values were filed as active, the others as inactive. Unless noted, the call rests on the fitted dose curve; in most records, active means well fitted curve in the direction sought with a large enough effect; inconclusive means small, poorly fitted or top-dose-only effect, or another doubt; inactive means no such curve, though single readings can be large; an effect the other way counts as inactive or inconclusive. Potency means the concentration at half of the fitted maximal effect.

How did Cc1ccc(NC(=O)CC2SC(=O)N(c3ccccc3)C2=O)cc1 (stereo not drawn) do in these assays?
GLP1R ag: -4.7%; ClpP mod: 28.2µM*; GLP-1R inv ag: -10.6%; HEK293 tox: 1.8%

What do the screens show for `Cc1c(C)n(CC(O)CNc2ccccc2)c2ccccc12` (stereo not drawn)?
GLP1R ag: 10.9%; ClpP mod: -18.6%; GLP-1R inv ag: 10µM*; HEK293 tox: 7.0%

Results for COc1ccc(CCN2C(=O)N(c3ccc(C)cc3)C(=O)C2CC(=O)Nc2ccc(OC)cc2)cc1 (stereo not drawn) ?
ClpP mod: -0.5%; GLP-1R inv ag: inconclusive; HEK293 tox: -9.0%

Results for Cc1sc(NC(=O)c2ccco2)c(C(c2ccccc2)N2CCC(C)CC2)c1C (stereo not drawn) ?
GLP1R ag: -0.2%; ClpP mod: 28.2µM*; GLP-1R inv ag: 6.31µM*; HEK293 tox: -11.8%

What do the screens show for `CC1(C)Cc2c(c(N3CCOCC3)nc3sc(C(=O)Nc4ccc(Cl)cc4)c(N)c23)CO1`?
GLP1R ag: 12.1%; ClpP mod: inconclusive; GLP-1R inv ag: 11.0%; HEK293 tox: 9.0%

Results for COc1ccccc1-c1cc(C(F)(F)F)nc(NCc2cccs2)n1 ?
GLP1R ag: 5.1%; ClpP mod: inconclusive; GLP-1R inv ag: inconclusive; HEK293 tox: 20.9%

Results for CCOC(=O)c1ccc(NC(=O)Nc2ccc3snnc3c2)cc1 ?
GLP1R ag: 11.5%; ClpP mod: -2.9%; GLP-1R inv ag: -2.8%; HEK293 tox: -5.2%

How did CCOc1ccc2oc(C(=O)OCC(=O)NCC3CCCO3)c(C)c2c1 (stereo not drawn) do in these assays?
GLP1R ag: 16.1%; ClpP mod: -0.5%; GLP-1R inv ag: 15.5%; HEK293 tox: 21.2%

Results for Cc1sc(NC(=O)c2ccco2)c(C(c2ccc(F)cc2)N2CCN(C)CC2)c1C (stereo not drawn) ?
GLP1R ag: -0.4%; ClpP mod: -3.7%; GLP-1R inv ag: 7.08µM*; HEK293 tox: inconclusive

Results for COc1ccc(CNC(=O)Cn2c(=O)nc(-c3ccccc3)c3cc(Cl)ccc32)cc1OC ?
ClpP mod: -1.4%; GLP-1R inv ag: 14.9%; HEK293 tox: 10.4%

How did Cc1ccc2c(c1)c(=O)c1ccccc1n2CCCC(=O)Nc1ccc(Cl)c(Cl)c1 do in these assays?
ClpP mod: 3.8%; GLP-1R inv ag: 0.7%; HEK293 tox: -10.2%

What do the screens show for `Cc1nn(CC(=O)NCc2ccc(F)cc2)c2ccccc12`?
ClpP mod: -3.9%; GLP-1R inv ag: -5.0%; HEK293 tox: 9.4%

What do the screens show for `CC(C)N1CCc2c(sc(N)c2C#N)C1`?
GLP1R ag: -2.8%; ClpP mod: 25.1µM*; GLP-1R inv ag: 5.6%; HEK293 tox: -3.3%

How did CC(C)CCSc1nc(N)c(C#N)cc1C#N do in these assays?
GLP1R ag: 4.3%; ClpP mod: 31.6µM*; GLP-1R inv ag: -17.2%; HEK293 tox: 19.5%

How did CCCCCCCNC1=CC(=O)CC(c2ccccc2)C1 (stereo not drawn) do in these assays?
GLP1R ag: 6.7%; ClpP mod: -0.2%; GLP-1R inv ag: 11.2µM*; HEK293 tox: -26.3%

Results for COc1ccccc1CNc1ncnc2c1c(-c1ccccc1)cn2-c1cccc(C)c1 ?
ClpP mod: 28.2µM*; GLP-1R inv ag: inconclusive; HEK293 tox: 1.6%

What do the screens show for `O=C(/C=C/c1cccc(Br)c1)N1CCN(c2cccc(C(F)(F)F)c2)CC1`?
GLP1R ag: -0.8%; ClpP mod: 1.1%; GLP-1R inv ag: inconclusive; HEK293 tox: -6.1%

Results for COc1cccc(OCc2nc3ccccc3n2CCOc2ccccc2)c1 ?
ClpP mod: -0.9%; GLP-1R inv ag: inconclusive; HEK293 tox: 12.7%

How did COc1ccccc1N1CCN(S(=O)(=O)CCNC(=O)COc2ccccc2F)CC1 do in these assays?
ClpP mod: 5.4%; GLP-1R inv ag: -4.6%; HEK293 tox: 2.5%

What do the screens show for `CN(c1ccc(C(=O)NCCSC(C)(C)C)cc1)S(C)(=O)=O`?
GLP1R ag: -2.3%; ClpP mod: 10µM*; GLP-1R inv ag: 0.9%; HEK293 tox: 20.9%

How did Cc1cc(C)c2cc(C#N)c(N3CCCC3)nc2c1 do in these assays?
GLP1R ag: 2.0%; ClpP mod: 25.1µM*; GLP-1R inv ag: 33.5%; HEK293 tox: 131.8%

Results for Cc1ccccc1C(=O)N1CCN(c2ccc(NC(=S)NC(=O)c3cccs3)cc2)CC1 ?
GLP1R ag: -0.2%; ClpP mod: -1.6%; GLP-1R inv ag: inconclusive; HEK293 tox: inconclusive

Bioassay records as filed in PubChem BioAssay.
